Data: PubChem BioAssay
“And” between values parts separate entries of the source, which are not always exact repeats. Identical values can stand only once. The source made the active and inactive calls. Unless noted, the rule behind the calls is not given here.

How the values were obtained:
[1] = tested on: Wnt5a (protein binding on small-molecule microarray); assay: Wnt5a binders on small-molecule microarray, primary screen, biophysical, 635/667 nm fluorescence (AID 1142); settings: 635 nm fluorescence, higher = more signal;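 note: fluorescence read at 667 nm with signal to noise per printed feature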
[2] = cell viability in Huh7 cells, primary screen, cytotoxicity control for HCV replication inhibitor project, CellTiter-Glo luminescence, basal, 48 h (AID 1143); settings: Huh7 HCV replicon, higher = more signal, called active from +8 up or from −8 down;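 note: Huh7 hepatoma cells carrying a hepatitis C replication reporter with no stimulus; test concentration not given here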
[3] = P. aeruginosa biofilm formation inhibitors, primary screen, PAO1 strain, BacTiter-Glo luminescence, LB-PBS (AID 1144); settings: 12 h, higher = more signal
[4] = CREB reporter modulators without forskolin, primary screen, cell-based, PC12, CRE-LacZ reporter, unstimulated (AID 1145); settings: no forskolin, luminescence, 4.5 h, higher = more signal, called active from +8 up or from −8 down
[5] = CREB reporter modulators under forskolin, primary screen, cell-based, PC12, CRE-LacZ reporter, forskolin-stimulated (AID 1146); settings: luminescence, 4.5 h, higher = more signal, called active from +8 up or from −8 down;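 note: PC12 cells with 6xCRE LacZ reporter stimulated by forskolin 10 µM; beta-galactosidase reporter signal reflecting CREB driven transcription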
[6] = target: Streptavidin (Streptomyces avidinii) (UniProt P22629); assay: streptavidin binders on small-molecule microarray, primary screen, artefact control for SMM compound annotation, biophysical, 635/667 nm fluorescence (AID 1147); settings: streptavidin binding, higher = more signal;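 note: signal reflects streptavidin binding to arrayed compounds as a control protein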
[7] = small-molecule binders of probe aInhba, primary screen, biochemical, small-molecule microarray, 635/667 nm fluorescence (AID 1148); settings: higher = more signal;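 note: score merges 667nm spot fluorescence with signal-to-noise for antibody binding to printed compounds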
Torsin-1A (Homo sapiens) [8] = target: Torsin-1A (Homo sapiens) (UniProt O14656); assay: torsin A binders from cell lysate, primary screen, small-molecule microarray, wild-type, 635/667 nm (AID 1149); settings: COS7 hTOR1A-WT lysate, 635 nm fluorescence, higher = more signal
Torsin-1A (Homo sapiens) [9] = target: Torsin-1A (Homo sapiens) (UniProt O14656); assay: small-molecule binders of mutant TOR1A in lysate, primary screen, cell lysate, small-molecule microarray, COS7 lysate, 635/667 nm fluorescence (AID 1150); settings: COS7 hTOR1A mutant lysate, 635 nm fluorescence, higher = more signal;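 note: score pools 667 nm emission and signal to noise measuring lysate protein binding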
[10] = tested on: Sonic hedgehog protein (Shh); assay: small-molecule binders of Shh protein, primary screen, biochemical, small-molecule microarray, 635/667 nm fluorescence (AID 1151); settings: small-molecule microarray binding, 635 nm fluorescence; higher = more signal;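 note: Shh protein binding to compounds spotted on small-molecule microarray slides; score combines spot fluorescence intensity with signal-to-noise across triplicate slides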

Torsin-1A (Homo sapiens), sequence (O14656 whole entry, looked up): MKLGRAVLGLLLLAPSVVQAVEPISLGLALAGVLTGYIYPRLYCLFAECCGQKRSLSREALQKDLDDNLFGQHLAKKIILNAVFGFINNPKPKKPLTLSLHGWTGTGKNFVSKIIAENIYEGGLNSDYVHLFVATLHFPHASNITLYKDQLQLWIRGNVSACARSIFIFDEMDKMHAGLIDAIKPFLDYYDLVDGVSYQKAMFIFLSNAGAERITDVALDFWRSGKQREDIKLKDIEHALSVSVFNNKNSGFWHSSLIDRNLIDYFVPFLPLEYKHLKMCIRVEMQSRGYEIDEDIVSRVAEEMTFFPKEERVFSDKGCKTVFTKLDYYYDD
Streptavidin (Streptomyces avidinii), sequence (P22629 whole entry, looked up): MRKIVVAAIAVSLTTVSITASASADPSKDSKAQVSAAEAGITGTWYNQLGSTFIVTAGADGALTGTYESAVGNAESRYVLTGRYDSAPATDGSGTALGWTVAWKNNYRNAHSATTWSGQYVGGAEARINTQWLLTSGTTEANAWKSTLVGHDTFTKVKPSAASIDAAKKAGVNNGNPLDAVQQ

Structure (SMILES) | composite z-score [1] | z-score [2] | z-score [3] | z-score [4] | z-score [5] | composite z-score [6] | composite z-score [7] | composite z-score (Torsin-1A (Homo sapiens) [8]) | composite z-score (Torsin-1A (Homo sapiens) [9]) | composite z-score [10]
C[C@@]1([C@@H](NC(=O)Cc2ccccc2)c2ccc(-c3ccccc3)cc2)C[C@H]1C1CCCCC1 | 1.42 and 1.03 and 0.799 | -4.75 (inactive) and -1.29 (inactive) and -1.07 (inactive) | -0.411 (inactive) and -0.255 (inactive) and 0.378 (inactive) | -0.957 (inactive) and -0.185 (inactive) and -0.375 (inactive) | -1.27 (inactive) and 0.614 (inactive) and 0.79 (inactive) | 2.11 and 0.863 and -0.261 | 0.846 and 1.64 and -0.328 | 0.0326 and 1.34 and 0.296 | 0.621 and 0.522 and 0.821 | -1.33 and -0.836 and -0.607
C=CCN(C(=O)C1N(c2c(Cl)cccc2CO)C(=O)C2C(C(=O)O)C3C=CC21O3)C(C)(C)C (stereo not given) | -0.948 and -0.619 | -0.488 (inactive) and 0.0489 (inactive) | -0.774 (inactive) and -0.443 (inactive) | -1.44 (inactive) and 0.329 (inactive) | -0.219 (inactive) and -0.51 (inactive) | 0.163 and -1.11 | -0.702 and -0.213 | -2.54 and -1.22 | -1.62 and -1.73 | -1.17 and -0.681
C=CCN(C(=O)C1N(c2ccc(CCO)cc2)C(=O)C2C(C(=O)O)C3C=CC21O3)c1ccc(OC)cc1 (stereo not given) | -0.416 and -0.717 | -0.0172 (inactive) and -1.2 (inactive) | -0.143 (inactive) and -1.34 (inactive) | 0.333 (inactive) and -1.97 (inactive) | -0.0772 (inactive) and -0.526 (inactive) | -0.683 and -1.98 | -0.0066 and -0.311 | -1.29 and -2.7 | -0.584 and -1.23 | -0.141 and -1.28
CC(C)=NO[C@@H](C)c1cc(-c2c(C)cc(C)cc2C)no1 | -0.278 | -2.11 (inactive) | -1.37 (inactive) | 1.49 (inactive) | -0.49 (inactive) | 0.186 | -0.128 | 0.0381 | -0.281 | -0.104
C=CCN(C(=O)C(c1cccs1)N(C(=O)/C=C\C(=O)O)C(C)(C)CO)c1ccc(OC)cc1 (stereo not given) | -0.0325 and -0.446 | -1.8 (inactive) and -0.679 (inactive) | -1.09 (inactive) | -0.488 (inactive) and -0.619 (inactive) | -1.07 (inactive) and 0.149 (inactive) | -1.19 and -0.56 | -0.061 and -0.0371 | -1.58 and -0.301 | -0.269 and 1.24 | -0.763 and -0.121
CCOC(=O)NN=C1C[C@@H](O)[C@@H](O)[C@@H]2[C@@H]3C(=O)N(Cc4ccc5c(c4)OCO5)C(=O)[C@@H]3CC[C@@H]12 | -0.0968 | -0.299 (inactive) | 1.43 (inactive) | -0.293 (inactive) | -0.341 (inactive) | 0.79 | -0.179 | 0.39 | 0.0143 | 0.191
C=CCN(CCCCC)C(=O)C(c1cccs1)N(C(=O)/C=C\C(=O)O)c1c(Cl)cccc1CO (stereo not given) | -0.473 and -1.02 | 0.497 (inactive) and 0.165 (inactive) | 0.858 (inactive) and 2.29 (inactive) | 0.605 (inactive) and -0.212 (inactive) | 1.2 (inactive) and 0.266 (inactive) | -1.34 and -1.63 | -0.202 and -0.233 | -2.37 and -3.28 | -0.23 and -2.06 | -1.14 and -0.909
C=CCN(C(=O)C(c1cccs1)N(CCOCCO)C(=O)/C=C\C(=O)O)C(C)(C)C (stereo not given) | -0.775 and -0.776 | -0.199 (inactive) and -0.0585 (inactive) | -1.2 (inactive) and -0.384 (inactive) | 1.42 (inactive) and 0.191 (inactive) | 0.005 (inactive) and -0.599 (inactive) | -1.89 and -1.22 | -0.251 and -0.176 | -1.26 and -0.984 | -1.79 and -2.02 | -1.27 and -0.703
CC[C@@H]1C(Sc2ccccc2)C(C(=O)O)[C@H](c2ccc(C)cc2)N1S(=O)(=O)c1ccc(C)cc1 (stereo not given in full) | 0.142 and 0.0997 | -0.318 (inactive) and -2.15 (inactive) | 0.281 (inactive) and 0.139 (inactive) | -0.574 (inactive) and -0.415 (inactive) | -0.0531 (inactive) and -0.545 (inactive) | 1.46 and 1.59 | -0.025 and -0.0736 | 1.19 and 0.429 | 1.5 and -0.0197 | 0.801 and -0.436
CC(C)CON=C1C[C@@H](O)[C@@H](O)[C@@H]2[C@@H]3C(=O)N(c4cccc(Oc5ccccc5)c4)C(=O)[C@@H]3CC[C@H]12 | 0.738 | -0.158 (inactive) | 0.198 (inactive) | -0.292 (inactive) | 0.235 (inactive) | 0.804 | -0.102 | -0.243 | 0.22 | 0.697
C[N+](C)(C)CCCCCCNC(=O)[C@H]1C[C@H]2C(=O)N[C@@H](CCCC[N+](C)(C)C)C(=O)N2[C@H]1c1ccc(O)cc1 | 0.0916 and 0.169 | -2.26 (inactive) and 0.0462 (inactive) | -0.978 (inactive) and -0.491 (inactive) | -1.22 (inactive) and 0.423 (inactive) | 0.188 (inactive) and -0.798 (inactive) | -0.52 and -0.486 | -0.131 and -0.0313 | -0.0883 and -0.172 | 0.0293 and -0.103 | 1.14 and 1.93
COC(=O)C1=C(C)N(Cc2ccccc2)C2=C(C(=O)c3ccccc3)[C@H](c3ccccc3)[C@@](O)(C(=O)OC)C(=O)N2[C@@H]1c1ccccc1 | 0.0925 and 0.179 | -2.35 (inactive) and 0.428 (inactive) | -1.1 (inactive) and -0.472 (inactive) | 3.09 (inactive) and -0.989 (inactive) | 0.415 (inactive) and -1.18 (inactive) | 0.077 and -0.118 | 0.0173 and -0.224 | 0.0486 and 0.0903 | 0.483 and -0.0314 | 0.557 and 0.757
C=CCN(CCCCC)C(=O)C1N(CCCCCCO)C(=O)C2C(C(=O)O)C3C=CC21O3 (stereo not given) | -0.332 and -1.43 | 0.289 (inactive) and 0.729 (inactive) | 1.69 (inactive) and 2.31 (inactive) | 0.333 (inactive) and -0.497 (inactive) | -0.587 (inactive) and -0.0866 (inactive) | -1.69 and -1.59 | -0.173 and -0.233 | -2.55 and -3.31 | -1.53 and 0.765 | -0.661 and -1.21
COC(=O)C1=C(C)N(Cc2ccccc2)C2=C3C(=O)CCC[C@@H]3[C@@](O)(C(=O)OC)C(=O)N2[C@@H]1c1ccccc1 | -0.0849 and 0.288 | -0.5 (inactive) and -1.53 (inactive) | 0.311 (inactive) | 1.65 (inactive) and 1.38 (inactive) | 0.703 (inactive) and -1.7 (inactive) | 0.14 and -0.503 | 0.155 and -0.0762 | 0.555 and -0.0343 | 0.844 and 0.0578 | 0.544 and 0.586
Cc1cc2c(nc1C)CCCN2CC(C)ON=C[C@@H](C)[C@H](OCc1ccccc1)C(C)C (stereo not given in full) | -0.0264 | 0.615 (inactive) | 0.461 (inactive) | 0.248 (inactive) | 0.317 (inactive) | -0.254 | -0.016 | -0.209 | 0.22 | 0.513
